Results on 36 molecules are retold here after the supplement of paper PMC7366291.

Structures can show the parent of a compound that is named as a salt.

The test system of the experiment is Danio rerio Tg(wt1b:EGFP) embryo, pronephros. Briefly: fraction of imaged embryos annotated as normal kidney; higher = less nephrotoxic; extreme values may be limits of the assay. Conditions: 25 µM; exposure: 24-48 hpf. The procedure, abridged:
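Embryos of the Tg(wt1b:EGFP) zebrafish line were dechorionated and held in 12-well plates with 25 μM compound in 0.5% DMSO and 5 mM HEPES-buffered E3 containing 0.003% PTU, from 24 to 48 hpf at 28.5°C. Larvae were then anaesthetised with tricaine, set dorsal side up in agarose-filled 96-well plates, and their pronephroi imaged by widefield fluorescence at 470 nm over 10 z-slices. Each value is the fraction of embryos per treatment placed in the normal-kidney category after manual annotation of maximum projections.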
With `CCOC(=O)C1=C(C)NC(C)=C(C(=O)OC)C1c1cccc([N+](=O)[O-])c1` (stereo unspecified) [Nitrendipine], the “fraction of imaged embryos annotated as normal kidney” value (shortened to “fraction of imaged embryos annotated”) came to 0.
Regarding `CC(=O)N(CC(O)CO)c1c(I)c(C(=O)NCC(O)CO)c(I)c(C(=O)NCC(O)CO)c1I` (stereo unspecified) [Iohexol], the “fraction of imaged embryos annotated” value came to 0.75.
On to `CCN1CCN(C(=O)N[C@@H](C(=O)N[C@@H]2C(=O)N3C(C(=O)O)=C(CSc4nnnn4C)CS[C@H]23)c2ccc(O)cc2)C(=O)C1=O` [Cefoperazone dihydrate], for which the “fraction of imaged embryos annotated” value stood at 0.909.
The figure for `CCN(CC)CCNC(=O)c1ccc(N)cc1` [Procainamide hydrochloride] is 0.455.
In the case of `OC(CCN1CCCCC1)(c1ccccc1)C1CC2C=CC1C2` (stereo unspecified) [Biperiden hydrochloride], the “fraction of imaged embryos annotated” value is 0.917.
The figure for `CC(=O)OCC(CCn1cnc2cnc(N)nc21)COC(C)=O` [Famciclovir] is 1; for `CC(C)NCC(O)c1ccc2ccccc2c1` (stereo unspecified) [Pronethalol hydrochloride] it is 0.833.
The figure for `Cc1cccc(C)c1OCC(C)N` (stereo unspecified) [Mexiletine hydrochloride] is 0.917.
Turning to `Cc1c(NC(=O)c2cccnc2)c(=O)n(-c2ccccc2)n1C` [Nifenazone], the “fraction of imaged embryos annotated” value stood at 0.833.
The figure for `C[C@]12CC[C@H]3C(=CCc4cc(O)ccc43)[C@@H]1CCC2=O` [Equilin] is 0.25; for `CC(=O)N[C@@H](CC(C)C)C(=O)O` [N-Acetyl-L-leucine] it is 0.917.
The figure for `CC(=O)O[C@H]1C[C@@]2(C)[C@@H](C[C@@H](O)[C@H]3[C@@]4(C)CC[C@@H](O)[C@@H](C)[C@@H]4CC[C@@]32C)/C1=C(\CCC=C(C)C)C(=O)O` [Fusidic acid sodium salt] is 1; for `Nc1ccc(S(N)(=O)=O)cc1` [Sulfanilamide] it is 0.833; for `C[C@]12CCC(=O)C=C1C=C[C@@H]1[C@@H]2CC[C@@]2(C)[C@H]1CC[C@@]21CCC(=O)O1` [Canrenone] it is 0.818.
The figure for `O=S(=O)(O)c1cc(O)ccc1O` [Ethamsylate] is 0.917.
In the case of `Nc1cc(N2CCCCC2)nc(N)[n+]1[O-]` [Minoxidil], the “fraction of imaged embryos annotated” value turned out to be 0.917.
The figure for `CSc1ccc2c(c1)N(CCC1CCCCN1C)c1ccccc1S2` (stereo unspecified) [Thioridazine hydrochloride] is 0.75; for `CC(C)n1c(/C=C/C(O)CC(O)CC(=O)O)c(-c2ccc(F)cc2)c2ccccc21` (stereo unspecified) [Fluvastatin sodium salt] it is 0; for `Nc1nc(N)c2nc(-c3ccccc3)c(N)nc2n1` [Triamterene] it is 0.75.
The figure for `COC(=O)[C@@H]1[C@H]2C[C@H]3c4[nH]c5ccccc5c4CCN3C[C@@H]2CC[C@@H]1O` [Yohimbine hydrochloride] is 0.727; for `C[C@]12CC[C@@H]3c4ccc(OS(=O)(=O)O)cc4CC[C@H]3[C@@H]1CCC2=O` [Estropipate] it is 0.75.
For the molecule `CC(=C(CCO)SSCC1CCCO1)N(C=O)Cc1cnc(C)nc1N` (stereo in doubt) [Fursultiamine Hydrochloride], the “fraction of imaged embryos annotated” value came out at 0.833.
Turning to `C(=C\c1ccccc1)/CN1CCN(C(c2ccccc2)c2ccccc2)CC1` [Cinnarizine], the “fraction of imaged embryos annotated” value was found to be 0.75.
The figure for `CCN[C@H]1CN(CCCOC)S(=O)(=O)c2sc(S(N)(=O)=O)cc21` [Brinzolamide] is 0.5; for `N=C(N)NCc1cccc(I)c1` [Iobenguane sulfate] it is 1; for `CO/N=C(\C(=O)N[C@@H]1C(=O)N2C(C(=O)O)=C(COC(C)=O)CS[C@H]12)c1csc(N)n1` [Cefotaxime sodium salt] it is 0.909.
The figure for `CC(=O)NC[C@H]1CN(c2ccc(N3CCOCC3)c(F)c2)C(=O)O1` [Linezolid] is 0.917; for `O=C(CCCN1CC=C(n2c(=O)[nH]c3ccccc32)CC1)c1ccc(F)cc1` [Droperidol] it is 0.667; for `NC(Cc1cc(I)c(Oc2cc(I)c(O)c(I)c2)c(I)c1)C(=O)O` (stereo unspecified) [Thyroxine (L)] it is 0.75.
The figure for `Nc1nc(O)c2ncn(CCC(CO)CO)c2n1` [Penciclovir] is 0.917.
Regarding `O=C1NCC2(CCN(CCc3ccccc3)CC2)O1` [Fenspiride hydrochloride], the “fraction of imaged embryos annotated” value amounted to 0.833.
The figure for `Cc1c(N)c(=O)n(-c2ccccc2)n1C` [Ampyrone] is 0.917.
The figure for `CC1=C(/C=C/C(C)=C/C=C/C(C)=C\C(=O)O)C(C)(C)CCC1` [Isotretinoin] is 0; for `CS(=O)(=O)OCCCCOS(C)(=O)=O` [Busulfan] it is 0.75; for `COc1ccnc(C[S+]([O-])c2nc3cc(OC(F)F)ccc3[nH]2)c1OC` (stereo unspecified) [Pantoprazole sodium] it is 0.833.
The figure for `O=C(NC(Cc1cc(=O)[nH]c2ccccc12)C(=O)O)c1ccc(Cl)cc1` (stereo unspecified) [Rebamipide] is 0.917.
